According to PubChem BioAssay AID1508615 (Milbrandt Lab, Department of Genetics, Washington …, 2020):
About 20 (1%) of roughly 1,600 compounds were called active.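 How the source made its calls: active means ratio of uncleaved NAD to its breakdown product ADP-ribose above 4, meaning the enzyme was inhibited; inactive means the rest.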 Many of the other results were omitted from the sample, so actives are more common in it than they were.

Each molecule was assayed against NAD(+) hydrolase SARM1 (Homo sapiens) (UniProt Q6SZW1) (assay: inhibition of SAM-TIR NAD hydrolysis to ADPR – cell lysate, HPLC readout, primary screen (AID 1508615;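 further: substrate NAD at 5 µM with 60 min at 37 °C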)). Conditions: HEK293T SAM-TIR lysate, NAD/ADPR ratio by HPLC; at 5 µM; hits give high values.
Sequence of NAD(+) hydrolase SARM1 (Homo sapiens) (Q6SZW1 whole entry, looked up): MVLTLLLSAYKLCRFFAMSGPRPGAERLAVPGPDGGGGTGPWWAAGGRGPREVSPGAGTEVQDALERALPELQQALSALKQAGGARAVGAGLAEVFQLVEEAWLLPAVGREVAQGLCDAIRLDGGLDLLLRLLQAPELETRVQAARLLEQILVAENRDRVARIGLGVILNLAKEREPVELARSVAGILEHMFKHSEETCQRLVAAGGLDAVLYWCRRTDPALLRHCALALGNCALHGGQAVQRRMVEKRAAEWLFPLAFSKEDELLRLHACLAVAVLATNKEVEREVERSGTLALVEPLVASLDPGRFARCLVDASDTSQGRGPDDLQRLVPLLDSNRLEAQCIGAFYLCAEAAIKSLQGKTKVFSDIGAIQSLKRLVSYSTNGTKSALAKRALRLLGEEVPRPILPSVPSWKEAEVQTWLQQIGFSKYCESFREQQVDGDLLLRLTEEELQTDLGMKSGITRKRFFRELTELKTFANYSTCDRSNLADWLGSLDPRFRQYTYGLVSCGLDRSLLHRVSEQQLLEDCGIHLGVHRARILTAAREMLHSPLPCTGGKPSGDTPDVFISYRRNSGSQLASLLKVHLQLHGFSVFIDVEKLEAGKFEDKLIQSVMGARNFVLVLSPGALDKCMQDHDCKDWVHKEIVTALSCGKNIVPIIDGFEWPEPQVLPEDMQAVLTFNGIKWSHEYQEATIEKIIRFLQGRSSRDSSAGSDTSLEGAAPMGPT

NAD/ADPR ratio, inactive:
Cc1nc(Nc2ccc(F)cc2)nc(Nc2ccc(F)cc2)c1[N+](=O)[O-] 3
O=C(O)CCNC1CCCCC1 3
CCOc1nc(OCC)c2cnn(C)c2n1 3
CCOC(=O)/C(C#N)=C/c1cccc(C)c1 3
O=C(NC1CCCCC1)c1cc2ccccc2cc1O 3
O=c1nccc(SCc2ccc(Cl)cc2Cl)[nH]1 3
NCc1c(O)ccc2ccccc12 3
CCOP(=O)(OCC)/C(C#N)=C/c1ccc(-c2ccc(F)cc2F)o1 3
[O-]/[N+](=C\c1ccccc1)CC1(O)CCCCC1 3
C=CCNC(=S)Nc1cccc([N+](=O)[O-])c1 3
O=C(c1ccccc1)c1ccc(Sc2ccc([N+](=O)[O-])cc2)cc1 3
N#CN=C(N)c1ccccc1 3
Cc1ccc2c(c1)sc1nncn12 3
O=[N+]([O-])c1ccc(NN=C(c2ccccc2)c2ccccc2)nc1 2.8
Cc1c(C(C)(C(=O)O)c2c(C)n(C)c3ccccc23)c2ccccc2n1C 3
C#CCOCC1CN(c2ccccc2)C(=O)O1 (stereo unspecified) 3
COc1cccc(/C=C2\CCc3ccccc3C2=O)c1 3
CCC(C)Nc1nc2c(c(=O)n(C)c(=O)n2C)n1C (stereo unspecified) 3
CC1(C)CC2(C)OC2C2(C1)N=NC(=Nc1ccccc1)O2 (stereo unspecified) 3
O=c1[nH]c(C(F)(F)C(F)(F)C(F)(F)F)no1 3
CCN(CC)CCNC(=O)c1ccc(NCN2C(=O)NC(c3ccccc3)(c3ccccc3)C2=O)cc1 3
CC(=O)[C@@]1(O)C(C)CC2C3C=C(C)C4=Cc5c(cnn5-c5ccccc5)C[C@]4(C)C3C(O)C[C@@]21C (stereo partly specified) 3
CCOC(=O)/C(C#N)=C/c1c[nH]c2ccccc12 3
O=C1C=C(c2ccccc2)OC(=O)C1C(=O)c1ccccc1 (stereo unspecified) 3
O=[N+]([O-])c1ccc(/C=C/c2ccncc2)cc1 3
COc1ccc(C2=NC(=O)NC2c2ccc(OC)cc2)cc1 (stereo unspecified) 3
